Measured values: the OligoGym collection

What follows are sequences tested against CD48 (assay: pooled miR-30 sensor sort-seq; sequence = guide strand). Settings: shRNA.

Going from TTAACTTGAAAATCCTCGTTGA to TGAGGATCAAGTCTGACCCTGC, the sensor-assay potency score (higher = more potent) falls from 1.27 to 0.0902.

First: TTCAGAGTCACGTTGCTGCCGG
Second: TGTAGTTTACAGACTCGCCAGG
The sensor-assay potency score (higher = more potent) of the first is higher: -0.426 for the first, -0.895 for the second.

Compared with TCAATTTTGATGACAGGCTTGG, TTGATCTTCCATTCTTGCTCAT is higher in sensor-assay potency score (higher = more potent): 0.186 for the first, 0.311 for the second.

Going from ATGTGTATCTCTATATCTCTGT to TGATCTTCCATTCTTGCTCATT, the sensor-assay potency score (higher = more potent) falls from -0.19 to -1.23.

For TTGGCAAGTATAACACCTGGAG, the sensor-assay potency score (higher = more potent) was -0.157.

These sequences were tested against CD58 in the same assay as above. Settings: shRNA.

Compared with TATACAGCACAATACATGTTGT, TTACAAAAGTATCTACATCATC is higher in sensor-assay potency score (higher = more potent): -0.688 for the first, -0.687 for the second.

Compared with TAATGCTCTGGTATCATGCATT, TTGAGTTACGTTTACATTGCTC is higher in sensor-assay potency score (higher = more potent): -0.599 for the first, -0.143 for the second.

First: TACATGTTGTAATTACTGCTAA
Second: TTCATATACAGCACAATACATG
The sensor-assay potency score (higher = more potent) of the first is higher: -0.161 for the first, -1.42 for the second.

Going from TAAAGAAAGAACTTCATGGTAT to TAATAAGTTGATGACAGCCAAA, the sensor-assay potency score (higher = more potent) falls from 0.701 to -1.7.

Compared with TTTGTTGGGAAAAACAGCTGAT, TAAAATAATTTAGTTATGCTGT is lower in sensor-assay potency score (higher = more potent): -0.0646 for the first, -0.222 for the second.

Compared with TAAAAGATGAGAAAGCTCTGAA, TATAAGTGCATATCTGTGTCTT is lower in sensor-assay potency score (higher = more potent): 0.844 for the first, 0.724 for the second.

First: TTAAAATATATACTGGTTGAGT
Second: TTGTGGAAGATCATTTTCCATC
The sensor-assay potency score (higher = more potent) of the first is higher: -0.467 for the first, -1.11 for the second.

Compared with ATATACAGCACAATACATGTTG, TTTCATACTCATCTTCATCTGA is higher in sensor-assay potency score (higher = more potent): 0.0974 for the first, 0.555 for the second.

Going from TTGCTCCATAGGACAATCCCAT to TTAAAAGATGAGAAAGCTCTGA, the sensor-assay potency score (higher = more potent) rises from -1.06 to -0.214.

Going from TACAGCACAATACATGTTGTAA to TTGTTTTTTCCATAGGACCTCT, the sensor-assay potency score (higher = more potent) rises from -0.704 to -0.0433.

Compared with TTTAAAGGCACATTGCTTGGTA, TTCTTCTTAAAGCAGCTGCTTC is lower in sensor-assay potency score (higher = more potent): 0.706 for the first, -0.594 for the second.

TTATCCTTTTGTTTTTTCCATA was tested, and the sensor-assay potency score (higher = more potent) was -1.18.

What follows are sequences tested against CD86 in the same assay as above. Settings: shRNA.

First: TAGAATTAGACAGAAAACCATC
Second: TAACTGTTGGAAGTACAGCTGT
The sensor-assay potency score (higher = more potent) of the first is lower: -0.951 for the first, -0.0777 for the second.

Compared with TTATATTAGAAATTGGTACTAT, AAGATGGTCATATTGCTCGTAA is lower in sensor-assay potency score (higher = more potent): 0.249 for the first, -0.638 for the second.

Compared with TCTTGGTCTGTTCACTCTCTTC, ATTGAAATAAGCTTGAATCTTC is higher in sensor-assay potency score (higher = more potent): -1.55 for the first, 0.247 for the second.

Going from TTCTGTGACATTATCTTGAGAT to TTTATGTACACATTTTCTGTTA, the sensor-assay potency score (higher = more potent) falls from 0.246 to -0.664.
